JMJD2A Tudor inh = qHTS Assay for Inhibitors of JMJD2A-Tudor Domain | Lysine-specific demethylase 4A (Homo sapiens), O75164 | AlphaScreen JMJD2A-Tudor / H3K4me3 peptide binding | actives 4.4% (n = 390,000) | Potency, µM (doses to about 114 µM), usual class: inhibitors; note: nearly all actives have a fitted effect of over 50% in size
BAZ2B inh = qHTS Assay for Inhibitors of BAZ2B; Potency, µM (top dose mostly 114 µM), actives largely listed as inhibitors; Bromodomain adjacent to zinc finger domain protein 2B (Homo sapiens), Q9UIF8; AlphaScreen BAZ2B-H3K14Ac peptide displacement; actives 4.4% (n = 360,000); AID 504333, 2011; note: nearly all actives have a fitted effect of over 60% in size
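AlphaScreen displacement of biotin-H3(5-23)K14Ac peptide (50 nM final) from BAZ2B (50 nM final) in PBS pH 7.4, 0.01% Tween-20; complex preformed 30 min RT, then compounds (top 110 uM) 30 min RT, beads 20 min dark.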
Sfp inh = qHTS Assay for Inhibitors of Bacillus subtilis Sfp phosphopantetheinyl transferase (PPTase). Potency, µM, hits mostly inhibitors. Biochemical Sfp PPTase activity, qHTS. 4'-phosphopantetheinyl transferase ffp (Bacillus subtilis), Q9F4F7. actives 3.5% (n = 310,000);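 note: the enzyme is Sfp with the accession as filed and its product quenches rhodamine fluorescence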
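Reaction rates are the 30-min fluorescence difference (ex 525, em 598 nm) in wells containing 15 nM Sfp, 5 uM rhodamine-CoA and 12.5 uM BHQ-2-YbbR at pH 7.6 with 10 mM MgCl2.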
G9a inh = qHTS Assay for Inhibitors of Histone Lysine Methyltransferase G9a | Histone-lysine N-methyltransferase EHMT2 (Homo sapiens), Q96KQ7 | G9a H3K9 monomethylation, AlphaScreen, 2 h | Potency, µM (series often up to 102 µM), actives largely listed as inhibitors | actives 8.8% (n = 350,000) | AID 504332, 2011; note: nearly all actives have a fitted effect of over 75% in size
Target sequence (Q96KQ7 913-1193 limits assumed): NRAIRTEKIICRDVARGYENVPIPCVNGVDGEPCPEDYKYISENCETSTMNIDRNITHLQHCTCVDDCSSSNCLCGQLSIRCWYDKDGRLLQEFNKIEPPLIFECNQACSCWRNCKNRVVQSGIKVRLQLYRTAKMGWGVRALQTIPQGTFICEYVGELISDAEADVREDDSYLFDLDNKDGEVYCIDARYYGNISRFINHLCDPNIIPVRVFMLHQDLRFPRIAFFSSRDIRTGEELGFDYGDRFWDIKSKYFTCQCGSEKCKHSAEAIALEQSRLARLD
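Readings reflect AlphaScreen signal from monomethyl-H3K9 antibody detection. HMT at 20 nM; substrate b-H3K9 500 nM; cofactor SAM 20 uM; 2 h RT reaction; compounds tested as titrations in qHTS with 15 min preincubation.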
HP1b binding inh = HTS for Inhibitors of HP1-beta Chromodomain Interactions with Methylated Histone Tails; AlphaScreen HP1-beta / biotin-H3K9me3 peptide binding; Potency, µM (doses to about 114 µM), usual class: inhibitors; actives 0.56% (n = 390,000); AID 540317, 2011; note: nearly all actives have a fitted effect of over 70% in size
Target sequence (P83916 whole entry, looked up): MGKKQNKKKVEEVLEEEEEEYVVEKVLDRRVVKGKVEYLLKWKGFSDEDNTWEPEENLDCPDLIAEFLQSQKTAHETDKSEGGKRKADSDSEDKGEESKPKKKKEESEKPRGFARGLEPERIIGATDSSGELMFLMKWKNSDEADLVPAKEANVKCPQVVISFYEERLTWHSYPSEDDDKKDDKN
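HP1-beta protein (50 nM final) preincubated 30 min at room temperature with biotinylated H3(1-18)K9me3 peptide (50 nM) in PBS pH 7.4, 0.01% Tween-20, then compound added for 30 min. AlphaScreen streptavidin donor/nickel chelate acceptor beads (10 ug/mL final), 30 min dark, luminescence read.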
Of the large screens only hits and unclear results are named; the others gave an inactive call; ! = a repeat was not active. The list is not random: actives were taken first. Their share in the collection is about 12%. Calls come from the whole dose curve; as a rule, active = well fitted curve in the direction sought with a large enough effect; inconclusive = small, poorly fitted or top-dose-only effect, or another doubt; inactive = no such curve, though single readings can be large; an effect the other way counts as inactive or inconclusive.

CC(C)(C)c1ccc(OCC(=O)Nc2ccc(S(=O)(=O)Nc3ncccn3)cc2)cc1	none (no result: Sfp inh)
NCCc1cnc[nH]1	BAZ2B inh inconclusive, Sfp inh inconclusive, G9a inh 8.4µM!
CCn1c(CSc2nnc(C)n2-c2ccccc2)nc2cc(S(=O)(=O)N(C)C)ccc21	none
COc1ccc(NC(=O)Nc2ccc(Br)c(C)c2)cc1	none
CCOC(=O)c1c(N)sc(C(O)(C(F)(F)F)C(F)(F)F)c1-c1ccccc1	JMJD2A Tudor inh inconclusive, HP1b binding inh inconclusive
Cc1cc(C)nc(SC2CC(=O)N(c3ccc(Br)cc3)C2=O)n1 (centres undefined)	G9a inh 40µM
COc1cc(C2/C(=C(\O)c3ccc4c(c3)OCCO4)C(=O)C(=O)N2Cc2ccco2)cc(OC)c1OC (centres undefined)	Sfp inh inconclusive, G9a inh 50µM
Fc1ccc(-c2n[nH]c(=S)n2CC2CCCO2)cc1 (centres undefined)	G9a inh 2.8µM
COc1ccccc1NS(=O)(=O)c1cc(NC(=O)c2cccs2)ccc1N1CCCC1	JMJD2A Tudor inh inconclusive, Sfp inh 20µM, G9a inh 1.6µM, HP1b binding inh inconclusive
O=C(Cc1ccccc1)Nc1sc2c(c1C(=O)Nc1ccccc1Cl)CCCC2	G9a inh 7.08µM (no result: Sfp inh)
Cc1ccc(Oc2ccc(NS(=O)(=O)c3cccc(C(=O)O)c3)cc2)cc1	none (no result: BAZ2B inh, Sfp inh, G9a inh)
COc1ccc(Br)cc1C(=O)N/N=C/c1ccc([N+](=O)[O-])cc1	none
COc1ccc(C(=O)CSc2nnc(CNC(=O)c3ccc(OC)c(OC)c3)n2C)cc1	JMJD2A Tudor inh 44.7µM
C=CCN1C(=O)C(CC(=O)O)SC1=Nc1ccc(N=Nc2ccccc2)cc1 (centres undefined)	JMJD2A Tudor inh inconclusive, BAZ2B inh 40µM, G9a inh 40µM
O=C(NCCc1c[nH]c2ccccc12)OCCCCOC(=O)NCCc1c[nH]c2ccccc12	JMJD2A Tudor inh inconclusive, BAZ2B inh inconclusive (no result: Sfp inh)
COc1cc(OC)cc(-c2cc3cc4c(cc3cn2)OCO4)c1	none (no result: BAZ2B inh, Sfp inh, G9a inh)
CN(C)CCCNC(=O)C[C@H]1C[C@H](C(=O)N2CCCCC2)[C@@]2(C)c3[nH]c4cc(-c5ccco5)ccc4c3CCN2C1=O	JMJD2A Tudor inh inconclusive (no result: BAZ2B inh, Sfp inh, G9a inh)
CCCc1cc(=O)[nH]c(SCC(=O)Nc2sc3c(c2C#N)CCC(C)C3)n1 (centres undefined)	JMJD2A Tudor inh inconclusive, G9a inh 50µM
Cc1ccc(OCC(=O)N(Cc2ccc(C)o2)C2CCS(=O)(=O)C2)cc1 (centres undefined)	JMJD2A Tudor inh inconclusive
COc1ccc(NC(=O)CSCC(=O)Nc2sccc2C#N)cc1	G9a inh 40µM (no result: Sfp inh)
N#Cc1cccc(NC(=O)Cn2c3[n+](c4ccc(C(F)(F)F)cc42)CCCCC3)c1	G9a inh 8.91µM
O=C(CCCSc1nc2ccccc2[nH]1)N1CCN(c2ccccc2)CC1	G9a inh 44.7µM
Cc1cc(C)cc(N=Cc2ccc([N+](=O)[O-])s2)c1	JMJD2A Tudor inh 20µM, BAZ2B inh 25µM, G9a inh 40µM, HP1b binding inh 45µM
CN(CC(O)CN)CC(O)CN1CCCCC1 (centres undefined)	G9a inh 3.5µM
O=S(=O)(Nc1cccnc1)c1cccs1	G9a inh inconclusive
O=C(CCCC(=O)NN=Cc1cccc(O)c1)NN=Cc1cccc(O)c1	none (no result: BAZ2B inh, Sfp inh, G9a inh)
COc1ccc(C(=O)NN2CC(O)=C(c3nc4ccccc4n3C)C2=N)cc1OC	JMJD2A Tudor inh 4.5µM
COc1ccc(C(=O)Nc2ccc(Cn3ccnc3)cc2)cc1OC	none
COc1ccccc1-c1cn[nH]c1-c1ccc(OCc2ccccc2)cc1O	JMJD2A Tudor inh inconclusive
CCOc1ccc(CCNC(=O)CCn2c(=O)c3cccn3c3ccc(F)cc32)cc1	none (no result: Sfp inh)
Cc1c(-c2ccccc2)sc(N)c1C(=O)N1CCOCC1	Sfp inh 45µM, G9a inh 4µM, HP1b binding inh inconclusive
O=C(N/N=C/c1cccc([N+](=O)[O-])c1)c1nc2ccccc2c(=O)[nH]1	none
Cc1[nH]c2ccccc2c1/C=N/NC(=O)c1cc(C(C)(C)C)[nH]n1	BAZ2B inh 70.8µM (no result: G9a inh)
O=C(O)CC1=C(O)C(=O)N(c2ccccc2)C1c1ccccc1 (centres undefined)	G9a inh 13µM

Screens deposited in PubChem BioAssay by National Center for Advancing Translational Sciences (NCATS).
